The source of these data is PubChem BioAssay AID463173 (ICCB-Longwood Screening Facility, Harvard Medical School, 2010).

About 4,300 (8.3%) of roughly 52,000 compounds were called active. Cut-off read from the data, not from the text of the source: active = survival mostly below about 52% (no sharp cut-off); inactive = mostly above about 56%. The entries come from a sample that favours actives as a whole.

For this assay, the system named is DeltatarO mutant. Kind of assay: growth inhibition of S. aureus wild type versus tarO mutant, primary screen, teichoic acid synthesis inhibitors, RN4220, OD600 (AID 463173). As to conditions: OD600, 18 h, active compounds read low, screened at 18.75 µg/mL (by protocol).
Consider `CCS(=O)(=O)N1CCC(n2c(C(F)(F)F)nc3cccnc32)CC1`, for which the survival was 76% (inactive).
As for `Cc1ccc(S(=O)(=O)c2nc(-c3ccco3)oc2SC(C)C)cc1`, the survival was 47% (inactive).
Turning to `COc1ccc(S(=O)(=O)N(CCc2ccccc2)CC(=O)Nc2cc(Cl)ccc2C)cc1`, the survival was 58% (inactive).
For the compound `FC(F)(F)c1cccc(N2CCN(c3ncnc4c3nc3n4CCCC3)CC2)c1`, the survival is 95% (inactive).
Turning to `Cc1cccc(Nc2c(-c3ccsc3)nc3nc(C)cc(C)n23)c1`, the survival is 130% (inactive).
For the compound `Cc1ccc(CNC(=O)CCN2C(=O)C(C)Oc3ccc(C)cc32)cc1` (stereo not given), the survival was 128% (inactive).
As to `O=S(=O)(c1ccc(Br)cc1)c1nnn2c1nc(NC1CCCCCC1)c1sccc12`, the survival is 63% (inactive).
On to `CCc1ccc(NC(=O)c2cc(S(=O)(=O)N3CCCCCC3)ccc2F)cc1`, for which the survival is 99% (inactive).
As to `O=C(CCCn1c(=O)[nH]c2ccc(Br)cc2c1=O)N1CCN(c2cccc(Cl)c2)CC1`, the survival is 48% (active).
As for `CCOc1ccc(-c2nc(SCC(=O)c3ccccc3)n[nH]2)cc1`, the survival is 179% (inactive).
Take `Cc1ccc2[nH]c(=O)c(CN(Cc3ccccc3)C(=O)c3ccco3)cc2c1`: the survival was 103% (inactive).
`COc1ccc(Cl)cc1NS(=O)(=O)c1cc(-c2cc(C)no2)ccc1C`: the survival is 87% (inactive).
With `N#Cc1c(Nc2ccccc2)sc(C(=O)c2cccs2)c1N`, the survival was 75% (inactive).
The result for `CCCCNc1ccc(-c2nc(-c3ccccc3)no2)cc1[N+](=O)[O-]` reads 72% (inactive).
The result for `CCN(Cc1ccccc1)C(=O)c1cc2ccc3cccnc3c2[nH]1` reads 49% (inactive); that for `CCCS(=O)(=O)c1ncc(Cl)c(C(=O)N(Cc2ccccc2)Cc2ccco2)n1`, 40% (active).
To `COc1cc(OC)cc(C(=O)N2CCN(C(=O)COc3ccccc3)CC2)c1` belongs 54% (active).
With `Cc1nc2c(C(=O)NCc3ccccc3)c[nH]n2c(=O)c1Cc1ccccc1Cl`, the survival is 49% (inactive).
Consider `O=CN1CCN(C(=O)c2ccc(F)cc2)CC1`, for which the survival is 78% (inactive).
Regarding `CCOC(=O)c1c(NC(=O)c2cc3ccccc3c(=O)o2)sc2c1CCC(C(C)(C)C)C2` (stereo not given), the survival was 53% (inactive).
The result for `CCOC(=O)c1cc2c(=O)n3ccccc3nc2n(CC(C)C)c1=NC(=O)C(C)(C)Oc1ccc(Cl)cc1` reads 31% (active); that for `Cc1cccc(NC(=O)c2c(C)oc3ncn(CC(C)C)c(=O)c23)n1`, 72% (inactive).
For the compound `Cc1ccc(C(=O)CSc2nc(-c3ccccc3)nc3c2CCCC3)cc1C`, the survival is 15% (active).
As to `COC(=O)c1c(C)sc(-c2c(-c3ccc4c(c3)OCCO4)[nH]c3c2c(=O)[nH]c(=O)n3C)c1O`, the survival is 37% (active).
Regarding `N=c1n(CCN2CCCCC2)c2ccccc2n1CC(O)c1ccc2c(c1)OCO2` (stereo not given), the survival was 83% (inactive).
Regarding `CCOc1ccc2c(c1)c(=O)c(C(=O)c1ccc3c(c1)OCO3)cn2Cc1ccc(F)cc1`, the survival was 98% (inactive).
In the case of `Cc1ccc(NC(=O)CN2C(=O)CCc3cc(S(=O)(=O)N4CCOCC4)ccc32)cc1N(C)C`, the survival was 93% (inactive).
To `CCN1CCOC(=O)C1CC(=O)Nc1cc(Cl)ccc1OC` (stereo not given) belongs 50% (inactive); to `O=S(=O)(c1ccccc1)c1nnn2c1nc(NCc1cccs1)c1sccc12`, 87% (inactive); to `CCc1nn(-c2ccccc2)c2nc(-c3ccc(O)cc3)c3cc(OC)c(OC)cc3c12`, 74% (inactive).
As to `Cc1cc2ccccc2n1-c1ccc(C(=O)N2CCC(C(=O)NCc3ccc(Cl)cc3)CC2)s1`, the survival was 67% (inactive).
Turning to `O=C1C2C3C=CC(C3)C2C(=O)N1c1ccc(-c2nc3ccccc3o2)cc1` (stereo not given), the survival was 89% (inactive).
As to `Cc1cc(C)c(Cn2c(C(O)c3ccccc3)nc3ccccc32)c(C)c1` (stereo not given), the survival was 31% (active).
As to `CCc1ccc(CNc2nc3nc(C)c(Cc4ccccc4)c(=O)n3[nH]2)cc1`, the survival was 80% (inactive).
With `CCOC(=O)c1c(NC(=O)c2cc(-c3cccc(Cl)c3)on2)sc(C(C)=O)c1C`, the survival is 56% (inactive).
In the case of `Cc1ccc(-n2c(=O)c3sccc3n(Cc3cc(=O)n4ccccc4n3)c2=O)cc1`, the survival was 63% (active).
Regarding `CSc1ccc(CNC(=O)Cn2c(-c3cccs3)cc3cc(F)ccc32)cc1`, the survival was 101% (inactive).
Turning to `COc1ccccc1-c1nnc(SCC(=O)OC(C)C)n1-c1ccccc1`, the survival is 92% (inactive).
In the case of `Cc1ccc(F)cc1NC(=O)CCSc1nc(-c2ccco2)cc(C(F)(F)F)n1`, the survival is 48% (inactive).
Turning to `CCOC(=O)C1CCN(C(=O)c2ccc3c(=O)n4nc(Nc5cc(C)ccc5C)sc4nc3c2)CC1`, the survival is 84% (inactive).
As to `CCOC(=O)c1c(NC(=O)C(C)Oc2ccc(Cl)c(C)c2)sc2c1CCCC2` (stereo not given), the survival was 42% (active).
Take `CCCCOC(=O)c1ccc(NC(=O)Cc2coc3ccc(C(C)C)cc23)cc1`: the survival is 69% (inactive).
Regarding `Cc1ccc2nc3c(cc(C#N)c(=O)n3-c3nnc(SCc4ccc(F)cc4)s3)c(=O)n2c1`, the survival is 72% (inactive).
To `CC(C)Cn1cc(NC(=O)N2CCN(c3cccc(C(F)(F)F)c3)CC2)c2ccccc2c1=O` belongs 77% (inactive); to `O=C(Nc1cccc(C(F)(F)F)c1)c1cc(-c2ccc3c(c2)OCCO3)on1`, 116% (inactive).
Consider `Cc1ccc(-n2ncc3c(=O)n(Cc4cccc(C(F)(F)F)c4)cnc32)cc1C`, for which the survival is 93% (inactive).
To `Cc1ccc(NC(=O)CSc2ccc(-c3ccccn3)nn2)cc1F` belongs 49% (inactive); to `CCN(CC)C(=O)c1sc2c(c1C)c(=O)n(-c1ccc(Cl)c(Cl)c1)c(=O)n2Cc1cc(=O)n2ccccc2n1`, 112% (inactive); to `CCc1nn2c(=O)cc(COC(=O)c3ccc(NC(=O)CCc4ccccc4)cc3)nc2s1`, 99% (inactive).
In the case of `COc1ccc(C(=O)n2nc(-c3ccc(Cl)cc3)nc2NCc2ccco2)cc1`, the survival was 115% (inactive).
Regarding `CCOC(=O)c1cc(C)n(CC2CCC(C(=O)Nc3ccc(C(=O)OC)cc3)CC2)c1C` (stereo not given), the survival is 69% (inactive).
`Cc1sc2ncn(CC(=O)N3CCN(c4ccccc4F)CC3)c(=O)c2c1S(=O)(=O)N1CCC(C)CC1`: the survival is 74% (inactive).
To `CCC(=O)N1CCc2cc(CNC(=O)c3ccc(F)cc3)ccc21` belongs 73% (inactive); to `CCc1ccccc1NC(=O)c1cnn2c(C(F)(F)F)cc(-c3ccc(OC)c(OC)c3)nc12`, 46% (active).
To `Cc1ccc(C)c(Oc2nc3c(c(=O)n(C)c(=O)n3C)n2Cc2ccccc2)c1` belongs 32% (active); to `Cc1ccc(S(=O)(=O)NNC(=S)NCC2CCCO2)cc1` (stereo not given), 69% (inactive).
`CCC1CCCCN1S(=O)(=O)c1ccc(C(=O)Nc2sc3c(c2C(N)=O)CCC3)cc1` (stereo not given): the survival was 68% (inactive).
As to `CCCc1ccc(OCC(=O)Nc2sc(C(=O)OCC)c(C)c2C(=O)OCC)cc1`, the survival is 82% (inactive).
For the compound `Cc1ccc(C(=O)NCCSc2c[nH]c3ccccc23)cc1C`, the survival was 46% (active).
For `COCCN1Cc2cccc(C(=O)Nc3ccc(Cl)cc3Cl)c2C1=O`, the survival was 59% (inactive).
As for `Cc1ccc(NC(=O)NC(C)c2c(-n3cccc3)sc(C)c2C)cc1F` (stereo not given), the survival is 64% (inactive).
Turning to `Cc1cc(C)n(-c2nc3ccccc3nc2Nc2ccc(Cl)cc2Cl)n1`, the survival is 75% (inactive).
For `CCCC(C(=O)NC1CCCC1)N(C(=O)Cn1nnc(-c2ccc(C)o2)n1)c1ccccc1` (stereo not given), the survival is 89% (inactive).
The result for `Cc1cccc(Cn2cc(C(=O)Nc3cc(F)ccc3F)ccc2=O)c1` reads 74% (inactive).
On to `COc1ccc(NC(=O)c2cn(CC(C)C)c(=O)c3cc(OC)c(OC)cc23)cc1Cl`, for which the survival is 50% (inactive).
In the case of `O=C(Nc1cccc(-n2cnnn2)c1)c1ccccc1`, the survival was 95% (inactive).
As to `CCOc1ccc(NC(=O)c2cc3c(s2)-c2ccccc2OC3)cc1`, the survival is 95% (inactive).
With `O=c1ccc2cc(S(=O)(=O)Nc3ccc(F)c(Cl)c3)ccc2[nH]1`, the survival is 89% (inactive).
`COc1ccc(NC(=O)CSc2nc(-c3ccco3)cc(C(F)(F)F)n2)cc1OC`: the survival was 63% (inactive).
As to `Cn1c(SCc2ccc(F)cc2)nc2ccc(C(=O)NCc3ccc(Cl)cc3)cc21`, the survival is 50% (inactive).
For `CCOC(=O)c1cnc2ccc(OCC)cc2c1N1CCN(c2ccccc2F)CC1`, the survival is 0% (active).
With `O=C(CCSCc1ccc(Cl)cc1)NCCc1ccccc1`, the survival is -5% (active).
Turning to `Cc1nc(N2CCCC2)ncc1C(=O)Nc1ccc(F)cc1F`, the survival is 90% (inactive).
On to `CCc1ccc(NC(=O)CSc2nc(C)c(C(=O)Nc3ccc(Cl)cc3)c(-c3ccc(OC)cc3)c2C#N)cc1`, for which the survival was 92% (inactive).
In the case of `Cc1ccc(CCNC(=O)c2oc(=O)c3ccccc3c2-c2ccc(C)cc2)cc1`, the survival is 28% (active).
Consider `O=C(Nc1cccc(Cl)c1)N1CCSc2ccccc21`, for which the survival was 79% (inactive).
Consider `Cn1c(=O)n(C)c2cc(NS(=O)(=O)c3ccccc3)c(NCc3ccccc3)cc21`, for which the survival is 68% (inactive).
`CN(C(=O)CSc1nc2ccc(NC(=O)CCc3ccccc3)cc2s1)c1ccccc1`: the survival was 73% (inactive).
In the case of `O=C(c1ccc(F)cc1)n1nc(-c2ccc(Cl)cc2)nc1NCc1ccco1`, the survival is 70% (inactive).
As to `CC(C)(C)C1CCc2c(sc(NC(=O)c3ccccc3F)c2C(=O)NCc2ccco2)C1` (stereo not given), the survival was 61% (inactive).
Take `CCOc1c(CC2C(=O)Nc3ccc(Br)cc32)cccc1OC` (stereo not given): the survival is 102% (inactive).
For `Cc1ccc(C(=O)COC(=O)CCCC(=O)Nc2cc(C(F)(F)F)ccc2Cl)cc1C`, the survival is 54% (inactive).
The result for `CCCCNC(=O)C1CCCN(Cc2nc(-c3ccc(Cl)cc3)oc2C)C1` (stereo not given) reads 77% (inactive); that for `O=C(O)c1ccc2oc(=O)n(Cc3ccccc3)c2c1`, 94% (inactive).
Take `CCc1ccc(C2CC(=O)N(c3cccc(C(F)(F)F)c3)C3=C2C(=O)OC3)cc1` (stereo not given): the survival was 57% (active).
With `Cc1ccc(Nc2nc(Nc3ccc(C)c(C)c3)nc(N3CCOCC3)n2)cc1C`, the survival was 34% (active).
With `Cc1cc2c(cc3c(SCC(=O)Nc4ccc(Cl)cc4F)nncn32)o1`, the survival was 36% (active).
Regarding `Cc1ccc(-c2nc3cc(Cl)ccc3o2)cc1NC(=O)c1cc2ccccc2o1`, the survival was 43% (active).
To `Cc1ccc(CNC(=O)CN2CCN(Cc3ccc(F)cc3)C2=O)cc1` belongs 95% (inactive); to `O=C(NCCS(=O)(=O)N1CCN(c2cccc(Cl)c2)CC1)C(c1ccccc1)c1ccccc1`, 72% (inactive).
